The text below walks through data of ChEMBL document CHEMBL4513216, “Probing the Open Global Health Chemical Diversity Library for Multistage-Active Starting Points for Next-Generation Antimalarials” (ACS Infect Dis, 2020).

Out of some 69,000 compounds screened, about 8,600 (12%) showed an effect of 50% or more. The entries come from a sample that favours strong results as a whole.

The test system of this test is Plasmodium berghei. In words: Screen against P. berghei liver stage (PbLuc), transformed with Luciferase, at 10uM. It counts as functional, HepG2. The following applies: tested at 10 uM.
As to `O=C(NCCNC(=O)c1ccc(Cl)cc1)NCCn1cccc1`, the INHIBITION worked out at -11.9%.
The result for `O=C(CC1CCN(CCc2ccccc2)CC1)N1CCCOCC1` reads 33.2%; that for `O=C1[C@@H]2CN(C3CCOCC3)C[C@H]2CCN1CC1CC1`, 3.81%; that for `CN(C)CC(=O)N1Cc2cc(-c3cc[nH]n3)ccc2C1c1cnco1` (stereo unspecified), -19.8%.
Next, `Cc1cc(N2CCc3cnc(C)nc3C2)n2nc(C(F)(F)F)nc2n1`: 10.6%.
The result for `O=C(NCCCNc1ccc(C(F)(F)F)cn1)c1ccc(F)cc1F` reads -23.9%.
In the case of `CC(C)[C@]1(O)CN(C(=O)COCC(N)=O)C[C@H]1C`, the INHIBITION was 10.6%.
The result for `O=C1CCNc2ncc(-c3cccc(Cl)c3)cc2CN1C1CC1` reads 2.55%; that for `CCc1ccc2c(c1)C(CCNC(=O)c1sccc1C)C(=O)N2` (stereo unspecified), 61.9%; that for `Cc1ccnc(OC[C@]23COC[C@H]2CN(C(=O)c2ccnn2C)C3)n1`, 43.1%.
Regarding `COc1ccc(C(C)N2CCC(OC)CC2)cc1Cl` (stereo unspecified), the INHIBITION is on record as 42.4%.
Next, `CCc1nc(CN2CCCC2c2c(C)nn(C)c2OC)no1` (stereo unspecified): 33.8%; `COc1ccc(OCCN2CCCN(Cc3noc(C)n3)CC2)cc1`: 4.52%; `CC(=O)N1CCC(Cc2cnc(-n3ccnc3)cn2)CC1`: 17.1%.
In the case of `Cc1nn(CC(=O)O)c2nccc(-c3ccc(F)cc3)c12`, the INHIBITION was 39.5%.
As to `COCCN1CCc2ncc(CNc3cc(N(C)C)ncn3)n2CC1`, the INHIBITION stood at 54.1%.
Regarding `CC(C)CC(=O)N1CCCC1c1nccnc1Nc1ncccn1` (stereo unspecified), the INHIBITION is 32.3%.
With `Cc1ccc(CN2CCC3(CC2)C(c2ccccc2)CC(=O)N3C)o1` (stereo unspecified), the INHIBITION is given as 51.2%.
Next, `Cc1nnc(N2CCOC(C)(C(=O)NC3CCCC3)C2)c2ccccc12` (stereo unspecified): 4.41%; `COCCNC(=O)c1cnc(N(C)C)nc1C`: 14.2%.
Next, `CC(=O)Nc1ccc(C(=O)N(C)Cc2cccc(F)c2)s1`: 39.7%.
The result for `Cc1nccn1-c1ccc(C(C)NCCC(C)C)cc1` (stereo unspecified) reads 62.8%; that for `CC[C@H]1N(Cc2ccco2)CCC[C@]12CCC(=O)N2C`, 1.34%; that for `c1ccc(Cn2cc(CNC3CCc4ncnn4C3)cn2)cc1` (stereo unspecified), 39.5%.
For the compound `Cc1ccc2c(n1)N(CCn1cccn1)CCN(C(=O)NC(C)C)C2`, the INHIBITION amounted to -32%.
Next, `Cc1nn(C)cc1-c1cc(C(F)F)nc2sc(C(N)=O)c(N)c12`: 1.86%.
The result for `COC1(CNC(=O)NCc2ccccc2)CCSC1` (stereo unspecified) reads 18.7%; that for `Cn1cc(NC(=O)NC2CCCN(c3ccccc3Cl)C2=O)cn1` (stereo unspecified), 24.8%.
Next, `CCCn1c(C)c(CC(=O)NCCC(N)=O)c2c1CC(C)(C)CC2=O`: 69.6%; `Cc1nn(C)c(C)c1C(=O)N1CCN(c2ccncc2Cl)CC1`: 43.9%; `Cc1cc(C)n(CC2CN(CC(=O)N3CCC3)CCO2)n1` (stereo unspecified): 8.64%.
In the case of `COCCN(CCOC)C(=O)c1c[nH]nc1-c1cccc(F)c1`, the INHIBITION came to -3.24%.
In the case of `Cc1nc(CN2CCN(c3cncc(Cl)n3)CC2)no1`, the INHIBITION is recorded as 14.6%.
Next, `OCCOCc1n[nH]c2c1CN(Cc1ccco1)C2`: 23.3%.
The result for `CC(=O)N1C[C@@H](c2ccsc2)[C@@H]2CN(Cc3ccccc3Cl)CC[C@@H]21` reads 73.8%.
The result for `CS(=O)(=O)N1CC2(CCN(C(=O)c3csnn3)CC2)c2ccccc21` reads 13.7%.
For `CCOC1CCN(C(=O)CN(C)c2cnccn2)CC1`, the INHIBITION is on record as 26.083%.
The result for `Cc1cccc(CN2C[C@@H]3CN(C(=O)c4ccco4)C[C@@H]3C2=O)n1` reads 23.5%; that for `O=C(NCCCO)C1(N2CCCCC2)Cc2ccccc2C1`, 0.818%.
Next, `O=C(c1ccc[nH]1)N1CCn2cc(CN3CCCC3)nc2C1`: 18.8%; `CS(=O)(=O)N1CC[C@]2(O)CCN(c3ccnc(N)n3)C[C@@H]2C1`: 20.8%; `CC(O)CN1CCC(CNCc2cccc(Cl)c2)CC1` (stereo unspecified): 24%.
On to `COCCN1CCCC12CCN(C(=O)CC1CCCC1)CC2`, for which the INHIBITION is given as 32.4%.
Next, `CC(=O)N1CCN(C(=O)c2ccc(-c3cccc(C)c3)[nH]c2=O)CC1`: 35.7%; `COc1cccc(N2CCN(Cc3ccc(NC(C)=O)cc3)CC2=O)c1`: 38.5%.
As to `CCS(=O)(=O)c1ccc2c(c1)OCCCO2`, the INHIBITION was 55.9%.
Next, `CCc1ncc(C(=O)N2CCCOC(Cn3cccn3)C2)cn1` (stereo unspecified): 40.2%.
Next, `O=C(C1CN(c2ncc(F)cn2)CC12CCOCC2)N1CC=CC1` (stereo unspecified): 37.8%; `O=C(NS(=O)(=O)Cc1ccc(F)cc1)C1CCOc2ccccc21` (stereo unspecified): 50.7%.
Next, `Cc1noc(NCc2cn(C)nc2-c2ccncc2)n1`: 19.4%; `COc1ccc(N2CCN(C(=O)C3[C@H]4CNC[C@@H]34)CC2(C)C)cc1` (stereo partly specified): 35.3%.
`CCCc1noc(C2CCCCN2C(=O)C2CCCC2)n1` (stereo unspecified): the INHIBITION was -11.7%.
The result for `Cc1nc2ccc(S(=O)(=O)Nc3c(C)nn(CC(=O)O)c3C)cc2s1` reads 34.7%.
Next, `O=C(Nc1ccc(-n2cccn2)cc1)N1CCOCC(O)C1` (stereo unspecified): 53.6%.
Next, `Cc1ccc(CC(=O)N2CCN(CC(O)c3ccccc3)CC2)cn1` (stereo unspecified): 42.7%; `Cn1cc(C2COC3(CCN(C(=O)c4cccn4C)CC3)C2)cn1` (stereo unspecified): 36.9%; `CCOCCN1CCN(Cc2cccc(C(=O)N(C)C)c2)CC1CC` (stereo unspecified): 25.6%.
Consider `CCc1c(C)[nH]c(C(C)(C)N)nc1=O`, for which the INHIBITION amounted to 60.4%.
Next, `CCc1nccn1C1CCCN(C(=O)c2ccc3[nH]cnc3c2)C1` (stereo unspecified): 3.16%.
The result for `O=C(NCc1ccc(CO)cc1)C1CCOc2ccccc2C1` (stereo unspecified) reads 5.91%; that for `CN(Cc1cnn(C)c1)CC(O)c1ccc2c(c1)OCCCO2` (stereo unspecified), 18.8%.
Next, `CC(C)NC(=O)[C@H]1C[C@H]2CN(C(=O)NCCc3ccccc3)C[C@@H]1O2`: 5.67%.
For `CN(C)c1ccc(C(=O)N2CCC(c3cc4ncccc4[nH]3)CC2)cc1`, the INHIBITION stood at 57.7%.
In the case of `CC(C)NC(=O)CN1CCC(c2cccc(F)c2)C1` (stereo unspecified), the INHIBITION is given as 45.65%.
The result for `COc1ccc(CN2CC(n3cccn3)C2)cc1F` reads 4.34%; that for `CC(NS(C)(=O)=O)C(=O)N1CCCN(Cc2cscn2)CC1` (stereo unspecified), 48.9%; that for `O=C1CC2(CCN(CCO)CC2)CN1Cc1cc(F)cc(F)c1`, 60.1%.
The result for `CC(=O)N1[C@@H](C(=O)NCC2CC2)C[C@@H]2CN(Cc3ccco3)C[C@@H]21` reads 11.6%; that for `CC(C)COCCC(=O)NS(=O)(=O)c1ccc(Cl)s1`, 62.4%.
On to `CCCS(=O)(=O)N1CCC(NCc2c(C)nn(C)c2OC)CC1`, for which the INHIBITION was -10.9%.
As for `c1ccc(OC2CCCC2)c(CNC2CCc3ncnn3C2)c1` (stereo unspecified), the INHIBITION was determined as 62.8%.
Turning to `CCNc1ccnc(NC2CCN(CC(N)=O)CC2)n1`, the INHIBITION is -9.92%.
Next, `COCCOCC(C)NC(=O)COc1nn(C)c2nc(C)cc(C)c12` (stereo unspecified): 9.63%; `O=C(CN1CCOC1=O)N(Cc1ccccc1)Cc1nccs1`: 22.1%; `c1cc(CN2CCc3cncnc3C2)c2c(c1)OCCO2`: 41.6%.
The result for `COc1cc(Oc2cnc3ccccc3n2)ccc1CN1CCCC1` reads 84.9%.
The result for `COCc1ccccc1NC(=O)c1ccoc1` reads -80.7%; that for `O=S(=O)(c1ccccc1Br)N1CCC2(CC1)OCCS2`, 0.325%; that for `CCn1nnc2c1C(COCCN(C)C)CN(S(C)(=O)=O)C2` (stereo unspecified), 43.8%.
Take `CN1CC[C@H](N(Cc2ccccc2)CC2CC2)C[C@H](O)C1`: the INHIBITION is 23.7%.
Next, `COc1ccc2c(c1)c(-c1nc(C)ncc1CN)cn2C`: 27.6%.
Next, `CN1CCCC(Cc2cncc(C(=O)NC3CC3)c2)C1` (stereo unspecified): 8.72%; `CC(C)c1nn(C)c(N(C)C)c1CNCc1cccc(CN(C)C)c1`: 21.8%; `CN1C(=O)[C@@H]2CC[C@H]1CN(c1ncnc3ccsc13)C2`: -15.1%.
The result for `COCc1ncn2c1CN(S(=O)(=O)c1ccc(C)cc1)CC2` reads 80.3%; that for `CN1CCC(c2nnc3n2CCN(S(=O)(=O)c2ccccc2Cl)C3)CC1`, 10.75%.
For the compound `CCn1cnnc1CNC(=O)N1CCC(CN2CCOCC2)CC1`, the INHIBITION is -11.4%.
Next, `O=C(CC1CN(Cc2ccccc2)CCO1)NC1CCCC1` (stereo unspecified): -15.8%.
The result for `CC(C)(CO)CCCNC(=O)NC1(c2ccccc2F)CC1` reads 9.16%.
Turning to `CN(Cc1ccco1)[C@@H]1CN(Cc2cnn(C)c2)[C@@H]2CCCO[C@H]12`, the INHIBITION was 38.1%.
Next, `CC(C)N(CC(=O)O)Cc1cccc(Br)c1`: 13.2%.
Next, `Cc1cnc(C(=O)N2CCC3(CCN3Cc3ccc(F)cc3)C2)cn1` (stereo unspecified): 53.9%; `Cc1cc(C[S+]([O-])CC(=O)NCc2cccc(Cl)c2)no1` (stereo unspecified): 49.8%; `COCC1CN(S(=O)(=O)c2ccc(C)cc2)Cc2c1cnn2C` (stereo unspecified): 34.9%.
Next, `CCO[C@H]1CN(C)C[C@@H]1NC(=O)c1cc(C)nc2ccc(C)cc12`: 28.4%; `CN(C)C(=O)N1CCC(C(=O)NCCNc2ncccc2C#N)CC1`: 68.8%.
For the compound `Cc1ccccc1C1(CNCc2cnc(N3CCOCC3)nc2)CC1`, the INHIBITION is -5.22%.
Regarding `O=C(NCC1(O)COCCN(Cc2ccc(O)cc2)C1)c1cnccn1` (stereo unspecified), the INHIBITION is -42.9%.
On to `CCN(CC)C(=O)CCCNC(=O)c1csc(NC2CC2)n1`, for which the INHIBITION was found to be 28%.
Regarding `O=C(c1c[nH]cn1)N1CCCn2c(CN3CCCCC3)nnc2C1`, the INHIBITION was -56.3%.
Next, `C1Cc2nc(CCNc3nc(C4CC4)nc4c3CCNCC4)sc2C1`: 64.8%; `Cc1ccc(-c2nc(CC(=O)N3CCCC(NC(=O)C(C)C)C3)cs2)o1` (stereo unspecified): 51.7%; `Cc1cc(C)n(NC(=O)c2ccccc2F)c(=O)c1`: 47.1%.
Next, `CN(C)C(=O)CN1CCCC12CCCN(c1ncc(F)cn1)C2` (stereo unspecified): 8.31%; `COCCn1ccc2ccc(C(=O)O)cc21`: -19.6%; `CN(C)C(=O)[C@@H]1C[C@@H]2CCN(C3CCOCC3)C[C@H]2O1`: 21.4%.
